A selection: hits, their analogues and other compounds. The true share with any hit is near 11%.
G9a inh: blocks human histone lysine methyltransferase G9a; AID 504332; 350,000 tested, 8.8% active; Potency, µM (highest dose often 102 µM), usual class: inhibitors; Q96KQ7; G9a H3K9 monomethylation, AlphaScreen, 2 h; also: nearly all actives have a fitted effect of over 75% in size
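Signal arises when biotinylated H3K9 peptide, once monomethylated, bridges streptavidin donor and antibody-captured acceptor beads. Enzyme at 20 nM was preincubated 15 min with test compounds; peptide 500 nM and SAM 20 uM then reacted for 2 h.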
PLK1 PBD block: inhibitors of human PLK1 polo-box domain binding; P53350; Potency, µM, most hits filed as inhibitors; Plk1 PBD binding of FITC phosphopeptide, fluorescence polarization; 360,000 tested, 2.8% active; also: series mostly up to about 57 µM; nearly all actives have a fitted effect of over 65% in size
Target sequence (P53350 whole entry, looked up, the tested form may be a part): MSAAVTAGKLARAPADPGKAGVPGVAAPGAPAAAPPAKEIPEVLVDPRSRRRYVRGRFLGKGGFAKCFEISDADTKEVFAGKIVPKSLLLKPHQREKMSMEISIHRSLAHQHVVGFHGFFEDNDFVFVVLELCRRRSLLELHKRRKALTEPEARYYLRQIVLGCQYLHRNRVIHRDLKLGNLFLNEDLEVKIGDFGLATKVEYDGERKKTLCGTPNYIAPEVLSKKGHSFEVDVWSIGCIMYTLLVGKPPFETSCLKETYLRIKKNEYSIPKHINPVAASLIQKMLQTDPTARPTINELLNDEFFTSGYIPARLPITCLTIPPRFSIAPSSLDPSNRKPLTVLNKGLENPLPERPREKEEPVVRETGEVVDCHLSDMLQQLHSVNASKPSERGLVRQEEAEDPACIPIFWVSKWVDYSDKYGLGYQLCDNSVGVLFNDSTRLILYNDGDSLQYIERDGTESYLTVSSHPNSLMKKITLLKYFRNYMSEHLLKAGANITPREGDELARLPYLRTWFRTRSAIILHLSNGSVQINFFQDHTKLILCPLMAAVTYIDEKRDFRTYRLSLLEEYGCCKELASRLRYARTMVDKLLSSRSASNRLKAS
HP1b binding inh: blocks HP1-beta chromodomain binding to methylated histone tails; P83916; AlphaScreen HP1-beta / biotin-H3K9me3 peptide binding; Potency, µM (doses to about 114 µM), most hits filed as inhibitors; 390,000 tested, 0.56% active; AID 540317; also: nearly all actives have a fitted effect of over 70% in size
Target sequence (P83916 whole entry, looked up): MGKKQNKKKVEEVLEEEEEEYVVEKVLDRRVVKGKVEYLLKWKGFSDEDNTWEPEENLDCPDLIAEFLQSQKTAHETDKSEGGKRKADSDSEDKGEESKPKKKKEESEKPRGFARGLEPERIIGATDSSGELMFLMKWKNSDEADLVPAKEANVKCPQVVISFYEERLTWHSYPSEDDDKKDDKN
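HP1-beta protein (50 nM final) preincubated 30 min at room temperature with biotinylated H3(1-18)K9me3 peptide (50 nM) in PBS pH 7.4, 0.01% Tween-20, then compound added for 30 min. AlphaScreen streptavidin donor/nickel chelate acceptor beads (10 ug/mL final), 30 min dark, luminescence read.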
VDR inhibitor: blocks the human vitamin D receptor. P11473. VDR-SRC2-3 peptide fluorescence polarization, 2 h. Potency, µM, hits mostly inhibitors. 400,000 tested, 0.93% active. AID 504847
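After 23 nl compound addition and a short centrifugation, plates sat for 2 hours at ambient temperature; polarization of fluorescence then indicated loss of VDR binding to peptide SRC2-3.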
BAZ2B block: BAZ2B (human) inhibition | Q9UIF8 | AlphaScreen BAZ2B-H3K14Ac peptide displacement | Potency, µM (highest dose often 114 µM), hits mostly inhibitors | 360,000 tested, 4.4% active | AID 504333; also: nearly all actives have a fitted effect of over 60% in size
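Multi-concentration screen (max 110 uM) measuring displacement of acetylated histone H3 peptide from BAZ2B by AlphaScreen, using 50 nM protein, 50 nM peptide and 10 ug/mL streptavidin donor plus Ni-chelate acceptor beads.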
JMJD2A Tudor inh: blocks the human JMJD2A Tudor domain. Potency, µM (series often up to 114 µM), most hits filed as inhibitors. AlphaScreen JMJD2A-Tudor / H3K4me3 peptide binding. 390,000 tested, 4.4% active; also: nearly all actives have a fitted effect of over 50% in size
A number is an active result; 0 = inactive; ? = inconclusive; - = no result shown; [ ] = remark or other dose. Calls follow the shape of the dose curve; as a rule, active = well fitted curve in the direction sought with a large enough effect; inconclusive = small, poorly fitted or top-dose-only effect, or another doubt; inactive = no such curve, though single readings can be large; an effect the other way counts as inactive or inconclusive.

SMILES | G9a inh | PLK1 PBD block | HP1b binding inh | VDR inhibitor | BAZ2B block | JMJD2A Tudor inh
CCOC(=O)/C(C#N)=C\c1ccc(OC)c(OC)c1 | ? | 0 | 0 | 0 | 0 | 0
CNC(=O)COC(=O)c1c2c(nc3ccccc13)CCC2 | - | 0 | 0 | 0 | 50µM | ?
COc1ccc(CN(C)CC(O)COc2ccc(-c3ccccc3)cc2)cc1OC (stereo not given) | 40µM | 0 | 50µM | 0 | 79µM | 35µM
O=C(CCNC(=O)c1ccccc1Cl)N/N=C\c1ccc(O)cc1 | 0 | 11.9µM | 0 | 22.4µM | 0 | 0[11.4 µM]
Cc1ccc(S(=O)(=O)N2Cc3ccccc3CC2C(=O)N(C)C)cc1 (stereo not given) | - | 0 | - | - | - | -
O=c1c2oc3ccccc3c2[nH]c(=S)n1-c1ccc(F)cc1 | 50.1µM | 0 | 0 | 0 | - | 0
S=c1[nH]nc(Cc2cccs2)n1-c1ccccc1Cl | 2.24µM | 0 | 0 | 0 | 0 | 14.1µM
Cc1ccc(NC(=O)Cn2c(C)cc(C)c(C#N)c2=O)c(Cl)c1 | ? | 0 | 0 | 0 | 0 | 0
CC(=O)Oc1ccc2c(c1)CCC1C2CC[C@@]2(C)C1CC(OC(C)=O)C2OC(C)=O (stereo not given in full) | - | - | - | 0 | - | -
CCCn1c(N)c(C(=O)CSc2nc(C)nc3sc(C)c(C)c23)c(=O)[nH]c1=O | 22.4µM | ? | 0 | 0 | 0 | 0
Cc1oc(/N=C/c2cccc3ccccc23)c(C#N)c1C | 0 | 23.8µM | 0 | ? | 0 | 35.5µM
O=C(NNc1ccc(Cl)cc1)c1sccc1Cl | - | 27µM | 0 | ? | ? | ?
COc1ccccc1Nc1nc(-c2sc(NC(=O)c3ccccc3)nc2C)cs1 | ? | ? | 0 | 0 | 0 | ?
N#C/C(=C\c1ccc(O)c([N+](=O)[O-])c1)c1nc2ccccc2s1 | 4µM | 24µM | ? | ? | 25µM | 20µM
O=C(c1cc(-c2ccco2)nn1-c1cccc(Cl)c1)N1CCCCC1 | 3.2µM | 27µM | ? | ? | ? | 25µM
Nc1cccn2c(-c3ccc(Cl)cc3)cnc12 | 50µM | 27µM | ? | 0 | 50µM | 0[11.4 µM]
COc1ccc(C2C(C(=O)c3ccc(C)o3)=C(O)C(=O)N2Cc2ccco2)cc1OC (stereo not given) | - | 0 | 0 | 0 | ? | 0
CCn1c(O)c(C=NCc2ccccc2)sc1=S | - | 0 | 0 | 0 | ? | ?
O=C(CN1C(=O)NC2(CCCCC2)C1=O)Nc1nc2c(F)cc(F)cc2s1 | 50µM | 0 | 0 | 0 | 0 | 0
O=C(Nc1ccc([N+](=O)[O-])cc1O)Nc1ccccc1Br | - | - | - | 0 | - | -
COc1ccc(CCN(C)C(=O)c2cncc(Br)c2)cc1OC | 0 | 0 | 0 | 0 | 0 | 0
CCOC(=O)CC(=O)CSc1nc2c(cc1C#N)CCCCCC2 | 0 | 0 | 0 | 0 | 0 | 0
CN1CCC(OC(c2ccccc2)c2ccc(Cl)cc2)C1 (stereo not given) | - | 0 | 0 | 0 | - | 0
CCCCNc1c(-c2cccc(-c3ccc(OC)cc3)c2)nc2ccc(C)cn12 | 0[2.33 µM] | 0 | 0 | 0 | 45µM | 25µM
CCn1c(CNC(=O)c2ccc(OC)c(OC)c2)nnc1SCC(=O)c1ccc(OC)cc1 | 11µM | ? | 0 | 0 | 0 | 0[11.4 µM]
SMILES | G9a inh | PLK1 PBD block | HP1b binding inh | VDR inhibitor | BAZ2B block | JMJD2A Tudor inh
Brc1cccc(OCCCCn2cncn2)c1 | 25µM | 0 | ? | 0 | 50µM | 25µM
O=C(Nc1cccc2ncccc12)c1ccc(Cl)cc1 | 7.08µM | 0 | ? | 0 | 11.2µM | 3.16µM
COc1ccc(COc2cc(-c3cccc(OC)c3)nc3ccc(NC(C)=O)cc23)cc1 | 0 | 0 | 0 | 0 | 0 | ?
O=C(CCNC(=O)c1ccccc1Cl)Nc1ccc(S(=O)(=O)N2CCOCC2)cc1 | - | 0 | - | - | - | -
CCOC(=O)c1c(-c2ccc(C)o2)csc1NC(=O)CN1CCOCC1 | 50.1µM | 0 | 0 | ? | ? | ?
CCc1ccc(OCc2n[nH]c(=S)n2Cc2ccccc2)cc1 | 0 | 0 | 0 | 0 | 0 | ?
CCN(CC)c1ccc(/C=N/Nc2cccc(C)c2)c(O)c1 | 1.4µM | ? | 18µM | ? | 50µM | 40µM
COc1ccccc1NC(C)C(=O)N/N=C/c1ccccc1OCc1cccc(Br)c1 (stereo not given) | 50.1µM | 0 | 0 | 0 | 0 | ?
CCOC(=O)c1c(NC(=O)c2cc(-c3ccc(Cl)cc3)on2)sc(C)c1C | 8.9µM | - | 0 | 0 | 0 | 0
CC1(C)CC(=O)C2=C(C1)N1C(=C(C#N)C2c2ccc(Cl)cc2)N=C(N)c2ccccc21 (stereo not given) | ? | 0 | 0 | 0 | 50.1µM | ?
O=C(Oc1ccc(Cl)c2cccnc12)c1ccco1 | ? | 0 | 0 | 0 | 50.1µM | 0
COc1cccc(/C=N/Nc2ccc(S(=O)(=O)O)cc2)c1O | 2.2µM | 0 | 0 | 0 | ? | 0
CNC(=O)c1[nH]cnc1C(=O)Nc1ccc(OC)cc1 | - | 0 | 0 | 0 | 79.4µM | 0
CC(OC(=O)c1cccc(-n2cnnn2)c1)C(=O)Nc1ccc(F)cc1 (stereo not given) | 0[12.7 µM] | 0 | 0 | 0 | 0 | 0
Cc1ccc(NC(=O)CCS(=O)(=O)c2ccccc2)cc1S(=O)(=O)N1CCCCCC1 | 0 | 0 | 0 | 0 | 0 | 0
Cc1onc(-c2ccccc2)c1C(=O)Nc1sc2c(c1C#N)CCC2 | ? | ? | ? | 0 | ? | 50µM
Cc1ccc(C(=O)c2cn(Cc3ccccc3)c3nc(C)ccc3c2=O)cc1 | 0 | - | 0 | 0 | 0 | 0
O=C(c1cccc(F)c1)N1CCN(c2ccc([N+](=O)[O-])c(N3CCOCC3)c2)CC1 | 0 | 0 | 0 | 0 | 0 | 0
COC(=O)CCCC(=O)N1CCC(CCC(=O)NC2CC2)CC1 | 0 | 0 | 0 | 0 | 0 | 0
Cc1c(Cl)cccc1NC(=O)CCNC(=O)N1CC(=O)Nc2ccccc21 | 0 | 27µM | 0 | 0 | 0 | 0
CCc1ccc(-n2nc(CO)c(C(=O)NCCCc3ccccc3)n2)cc1 | 0 | - | 0 | 0 | 0 | 0
Cc1cc(-c2ccco2)n(CC(=O)O)n1 | 0 | ? | 0 | 0 | 0 | 0
O=C(O)CC(NC(=O)C(c1ccccc1)c1ccccc1)c1cccc([N+](=O)[O-])c1 (stereo not given) | 0 | 0 | 0 | 0 | 0 | 0[11.4 µM]
O=C(COC(=O)CNC(=O)c1sc2ccccc2c1Cl)Nc1c(Cl)cc(Cl)cc1Cl | 0 | 0 | 0 | 0 | 0 | 0
CN(c1ccccc1)S(=O)(=O)c1cccc(C(=O)NCC(c2cccs2)N2CCOCC2)c1 (stereo not given) | - | 0 | - | - | - | -
SMILES | G9a inh | PLK1 PBD block | HP1b binding inh | VDR inhibitor | BAZ2B block | JMJD2A Tudor inh
CC(Oc1ccc(Cl)cc1)C(=O)Nc1ccccc1C(=O)N1CCOCC1 (stereo not given) | ? | 0 | 0 | 0 | 0 | 0
CC1CCN(S(=O)(=O)c2cc([N+](=O)[O-])ccc2Cl)CC1 | ? | 0 | ? | 0 | ? | ?
CNC(=S)N1CCN(S(=O)(=O)c2ccc3ccccc3c2)CC1 | 0 | 0 | 0 | 0 | 0 | 0
O=C(Cc1ccccn1)Nc1ccccc1 | 39.8µM | 0 | 0 | 0 | ? | 0
COc1ccc(OC)c(S(=O)(=O)Nc2ccc(-c3ccc4nncn4n3)cc2)c1 | 13µM | 27µM | ? | 0 | 0 | 0
Cc1c(Br)c([N+](=O)[O-])nn1CC(=O)N1CCCc2ccccc21 | 0[12.7 µM] | 0 | 0 | 0 | 0 | 0
CN(CC(=O)Nc1ccc(N2CCOCC2)cc1)C(=O)CSc1ccc(F)cc1 | 12.6µM | 0 | 0 | 0 | 0 | ?
